# The list is not random: actives were taken first. Their share in the collection is about 5.2%.
# PfM18AAP inh: PfM18AAP inhibitors, malaria aminopeptidase, primary screen, biochemical, QFRET, recombinant enzyme. M18 aspartyl aminopeptidase (Plasmodium falciparum 3D7). H-Glu-NHMec fluorogenic cleavage. inhibition, % at 7.35 µM. 290,000 compounds, 1.2% hits;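 active = inhibition above the campaign mean inhibition over all tested compounds plus 3 SD, cut at about 28% in these data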
# A3G deaminase: APOBEC3G DNA deaminase inhibitors, primary screen, biochemical, fluorescence, single-stranded DNA substrate, uHTS; AID 493012, 2011; recombinant A3G, ssDNA deamination FAM/TAMRA fluorescence; inhibition, % at 20 µM; 330,000 compounds, 0.28% hits; DNA dC->dU-editing enzyme APOBEC-3G (Homo sapiens), Q9HC16;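 active = inhibition of at least 40% at 20 µM, with no more than 30% in the related APOBEC3A deaminase screen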
# Target sequence (Q9HC16 whole entry, looked up): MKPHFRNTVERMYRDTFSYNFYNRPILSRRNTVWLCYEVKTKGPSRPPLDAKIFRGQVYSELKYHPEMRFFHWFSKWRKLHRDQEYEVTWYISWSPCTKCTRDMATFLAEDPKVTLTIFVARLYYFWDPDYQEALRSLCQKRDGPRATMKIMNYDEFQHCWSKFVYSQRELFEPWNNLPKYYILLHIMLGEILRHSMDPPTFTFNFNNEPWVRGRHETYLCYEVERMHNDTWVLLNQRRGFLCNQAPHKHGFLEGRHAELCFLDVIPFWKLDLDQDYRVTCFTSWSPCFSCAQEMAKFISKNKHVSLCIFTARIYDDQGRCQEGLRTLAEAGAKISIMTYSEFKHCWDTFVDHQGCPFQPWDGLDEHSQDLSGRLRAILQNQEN
# ALR H2O2 inh: inhibitors of human ALR sulfhydryl oxidase, primary screen, biochemical, H2O2 detection, HRP-luminol luminescence, single point; FAD-linked sulfhydryl oxidase ALR (Homo sapiens), P55789; purified ALR, DTT oxidation; inhibition, % (test concentration not listed); 290,000 compounds, 3.8% hits;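 active = mean replicate inhibition above about 79%, with every replicate also reaching it, limit read from the data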
# APOBEC3A inh: APOBEC3A ssDNA deaminase inhibitors, primary screen, selectivity assay for APOBEC3G inhibitor project, biochemical, FAM/TAMRA oligo cleavage fluorescence; recombinant A3A, FAM/TAMRA ssDNA deamination fluorescence; inhibition, % at 20 µM; 330,000 compounds, 0.41% hits;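 active = at least 40% inhibition at 20 µM here, with at most 30% in a related deaminase screen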
# Target sequence (P31941 whole entry, looked up): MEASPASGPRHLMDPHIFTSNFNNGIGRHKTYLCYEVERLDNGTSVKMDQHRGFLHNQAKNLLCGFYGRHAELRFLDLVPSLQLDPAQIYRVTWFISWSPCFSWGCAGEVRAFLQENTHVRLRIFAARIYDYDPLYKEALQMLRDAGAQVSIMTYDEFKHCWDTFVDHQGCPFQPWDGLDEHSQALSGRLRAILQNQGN
# CR mimetic SO: reduction of superoxide in aged yeast, primary screen, HTS. 330,000 compounds, 0.18% hits. S. cerevisiae aged cells, superoxide DHE fluorescence; stronger effect = lower value. superoxide response (% of plate mean), % at 10 µM;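 active = superoxide response under a set limit, about three screen SD below normal, cut at about 65% in these data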;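 also: yeast aged for seven days with compound at 30 °C before DHE staining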
# NRP1-CendR mod: modulators of CendR peptide binding to NRP-1, primary screen, biochemical, fluorescence polarization, uHTS. AID 602438, 2012. inhibition, % at 25 µM. 360,000 compounds, 0.85% hits. FAM-RPARPAR peptide binding to NRP-1;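 active = inhibition or corrected inhibition above about 18%, plus a signal ratio from 0.5 to 1.5, limit read from the data, passing the limit was not always enough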
# A number is an active result; i = inactive; nt = no result given; ! = a repeat was not active.
SMILES,PfM18AAP inh,A3G deaminase,ALR H2O2 inh,APOBEC3A inh,CR mimetic SO,NRP1-CendR mod
Nc1nc2ccc([N+](=O)[O-])cc2[nH]1,i,i,i,i,i,i
COC(=O)N1c2ccccc2CCc2ccccc21,i,i,i,i,i,i
Cc1ccc(-n2c(=S)[nH]c3[nH]ncc3c2=O)cc1,i,i,i,i,i,i
C=CCOc1ccccc1C(=O)/C=C1/C(=O)Nc2ccccc21,31,i,nt,i,i,i
Cc1csc(=Nc2c(C)n(C)n(-c3ccccc3)c2=O)n1Cc1ccccc1,i,i,97,i,i,i
COc1ccc([N+](=O)[O-])cc1NC(=O)CSCc1cc(C)cc(C)c1,i,i,i,i,i,i
COc1cc(/C=N/NC(=O)C(C)Nc2n[nH]c(=O)[nH]c2=O)ccc1O (stereo not drawn),i,i,99,i,i,i
CN(C)c1ccc(N2CN=C3SCC(=O)N3C2)cc1,i,i,99,i,i,i
CNc1ccc(Cl)nn1,i,i,i,i,i,i
O=C(/C=C/NCC(=O)c1ccccc1)c1ccc(Br)cc1,i,i,i,i,i,i
COc1ccc(-c2cccc(C3CC=CC4C3C(=O)N(Cc3ccccc3)C4c3ccc(C(F)(F)F)cc3)c2)cc1 (stereo not drawn),nt,i,nt,i,i,i
CCC(Sc1ccccc1C(=O)O)C(=O)O (stereo not drawn),i,i,i,i,i,i
Cc1ccn2c(=O)nc(SCC(=O)N3CCC(Cc4ccccc4)CC3)nc2c1,nt,i,i,i,i,i
CN1CCN(C=NC2=NN(c3cccc(C(F)(F)F)c3)CC2)CC1,i,i,98.8,i,i,i
Cc1cc2c(cc1C)NC(c1nc3ccccc3[nH]1)C1=C(CC(C)(C)CC1=O)N2 (stereo not drawn),i,i,i,i,i,29
CN(C)C(=O)/C(C#N)=C\c1cc(Br)c(Sc2ccc(Cl)cc2)o1,i,nt,93.3,nt,i,i
COc1ccc(CNC(=O)CN(C(=O)CCC(=O)Nc2nccs2)c2ccc(C)cc2)cc1,i,i,nt,i,i,i
CC1COc2c3ccccc3nn21 (stereo not drawn),nt,nt,nt,nt,nt,i
CCN(CC)c1ccc2c(C)c(-c3ccc(N)cc3)c(=O)oc2c1,i,i,87,i,i,i
O=C(Nc1ccc(Br)cc1)c1cc([N+](=O)[O-])cc([N+](=O)[O-])c1,i,i,i,i,i,i
CC(=N\Nc1ccccc1)/C(=N/O)C(=O)Nc1ccccc1,i,i,97,i,i,i
C=Cc1c(C)c2cc3[nH]c(cc4nc(cc5nc(cc1[nH]2)C(C)=C5CCC(=O)O)C(CCC(=O)O)=C4C)c(C)c3C=C,nt,i,i,i,i,20!
COC(=O)C(NNc1ccccc1C)(NC(=O)c1ccc(F)cc1)C(F)(F)F (stereo not drawn),i,i,97.9,i,i,i
CC1Cn2c(nnc2-c2cc3ccccc3cc2O)S1 (stereo not drawn),i,i,i,i,i,25.7
CN(C)c1ccc(C(CC(=O)c2ccccc2)C2CCCCC2=O)cc1 (stereo not drawn),i,i,98.1,i,i,i
SMILES,PfM18AAP inh,A3G deaminase,ALR H2O2 inh,APOBEC3A inh,CR mimetic SO,NRP1-CendR mod
Cc1ccc(S(=O)(=O)/N=C2/NC(=O)/C(=C\c3ccccc3)S2)cc1,nt,i,99.0,i,i,i
NC(=O)c1cc(Br)cc2c3c([nH]c12)CCCC3,i,i,i,i,i,i
C[C@@H]1CC=C[C@H]2[C@H]1C(=O)N(Cc1ccccc1)[C@H]2c1ccc(/C=C/c2ccccc2)cc1F,nt,i,nt,i,i,29.1
Cc1ccc(NC(=O)COC(=O)CN2CSCC2=O)cc1C,i,i,98,i,i,i
COc1cccc(-c2n[nH]c(=S)n2Cc2ccco2)c1,i,i,i,i,i,i
CCCc1cc(=O)n2[nH]cc(-c3ccc(Cl)cc3)c2n1,i,i,99.0,i,i,i
CN(C)CCCNC(=O)CCc1nc2ccccc2c(=O)[nH]1,i,i,i,i,i,i
COc1cc(C(=O)Nc2ccccc2N2CCOCC2)ccc1OCc1c(C)noc1C,i,i,i,i,i,27.2
COc1ccccc1N(CC(=O)NCCSCc1ccccc1)S(=O)(=O)c1ccccc1,nt,nt,nt,nt,nt,i
CCOC(=O)C1=C(N)Oc2cc(O)ccc2C1c1cccc(Cl)c1 (stereo not drawn),i,i,i,i,i,26.8
COc1ccc(C(O)c2nc(-c3cc(F)cc(F)c3)cs2)cc1 (stereo not drawn),nt,nt,nt,nt,nt,40
Cc1ccc(-c2csc3ncn(Cc4ccc(C(=O)O)cc4)c(=O)c23)cc1C,i,i,i,i,i,i
Cc1cc(OCc2nc3ccccc3s2)ccc1N,i,i,98.1,i,i,i
C[C@@H]1CN([C@H](C)CO)C(=O)CCCn2nncc2CO[C@@H]1CN(C)C(=O)CCC(F)(F)F,nt,nt,nt,nt,nt,27.0
O=C(Nc1ccc(CN2CCOCC2)cc1)c1ccco1,i,i,76.7,i,i,i
Nc1ccc(Nc2ccc([N+](=O)[O-])cc2[N+](=O)[O-])cc1,i,i,98,i,i,i
COc1ccc(C2CC23N=C(c2ccccc2)OC3=O)cc1 (stereo not drawn),i,nt,97,nt,i,i
Brc1c(CSc2nc3ccccc3o2)nc2ncccn12,i,i,99.6,i,i,i
N#C/C(=C\c1ccc(O)c(O)c1)C(=O)c1ccc(O)c(O)c1,nt,i,100,i,i,i
Cn1nc(-c2ccc(N3CCOCC3)c(NS(=O)(=O)c3ccc(Cl)cc3)c2)c2ccccc2c1=O,i,i,i,i,i,26
N#Cc1c(/N=C/c2ccc(-c3ccc(C(=O)O)c(Cl)c3)o2)sc2c1CCCC2,nt,i,99,i,i,i
O=C(Oc1coc(CSc2nnc(NC(=O)C3CC3)s2)cc1=O)c1c(F)cccc1F,i,i,97,i,i,i
CCCSc1nc2c(cnn2-c2ccccc2)c(=O)n1N,i,i,i,i,i,i
Cc1cccc(-n2ncc3c2CCCC3NC(=O)c2cccs2)c1C (stereo not drawn),nt,nt,nt,nt,nt,i
NC(=O)COc1ccccc1C(=O)O,i,i,87.4,i,i,i
COc1ccccc1N1CCN(C2CCCN(C(=O)c3oc(C)cc3C)C2)CC1 (stereo not drawn),i,i,i,i,i,i
Cc1[nH]c2ccc(-c3n[nH]c(=S)n3C)cc2c1C,i,i,98,i,i,i
Cc1oc2cc(O)ccc2c(=O)c1Oc1ccccc1,i,i,i,i,i,i
CN1CCN(C2=NC(=O)/C(=C/c3ccccc3OS(=O)(=O)c3ccccc3)S2)CC1,i,i,i,i,i,i
